“And” between values parts separate entries of the source, which are not always exact repeats. Equal values may be shown once. Records with an inconclusive call do not appear. Unmarked numbers belong to inactive results. The source made the active and inactive calls. Calls follow the shape of the dose curve; as a rule, active = well fitted inhibition curve with a large enough effect; inconclusive = small, poorly fitted or top-dose-only effect; inactive = flat fitted curve, though single readings scatter. Where a SMILES comes first, the peptide text is derived from it. Bridges are numbered along the chain shown (N, C = ends). [ ]: non-standard residue; d: D form. Orn = NCCC[C@H](N)C(=O)O; Mpa = O=C(O)CCS
Test system: HaCat
Test: Cytotoxic Profiling of Annotated Libraries Using Quantitative High-Throughput Screening (AID 1296008); also: nearly all actives have a fitted effect of over 60% in size
Conditions: Five cell lines viability, CellTiter-Glo ATP luminescence, 48-72 h; max response: hits give low values
Method in brief: (§1)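 Compounds were pin-transferred onto cells and incubated 48 or 72 hr at 37 degree Celsius, 95% humidity. CellTiter-Glo was added, plates sat 10 min at room temperature, then ATP-coupled luminescence was imaged as the viability read-out.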
% is scaled to controls: 0 for no effect and ±100 for the full control effect.

**Q.** `O=S(=O)(c1ccc(Cl)cc1)N1CCN(c2ccnc3cc(Cl)ccc23)CC1` was tested. Which outcome did it give?
**A.** inactive

**Q.** Which outcome does the source give for `CC(C)(O)C(=O)N1CCN(c2ccc(C(F)(F)F)c(C3=C(c4c[nH]c5ccccc45)C(=O)NC3=O)c2)CC1` here?
**A.** inactive

**Q.** How did the outcome turn out when `C=C1CC[C@@H]2[C@](C)(CO)[C@H](O)CC[C@@]2(C)[C@@H]1/C=C/C1=CCOC1=O` was run?
**A.** inactive

**Q.** Which outcome does the source give for `COc1cc2ncc(-c3ccccc3)nc2cc1OC` here?
**A.** inactive

**Q.** How did the outcome turn out when `COC1C(O)C(OC2CCC3(C)C(CCC45CCC6C7(COC(=O)C7)OC4(O)C6(C)CCC35)C2)OC(C)C1OC1OC(CO)C(OC2OC(CO)C(O)C(O)C2O)C(O)C1O` (centres undefined) was run?
**A.** inactive

**Q.** For `O=C(Nc1cc(C(F)(F)F)cc(C(F)(F)F)c1)c1cnc(Cl)nc1C(F)(F)F`, which outcome is on record?
**A.** inactive

**Q.** For `COc1cc(CCc2ccc(OCC=C(C)C)cc2)cc(OC)c1OC`, which outcome is on record?
**A.** inactive

**Q.** Which outcome does the source give for `COC(=O)c1ccc2c(c1)nc(NC(=O)c1ccccc1)n2CCCc1ccccc1` here?
**A.** inactive

**Q.** For `Nc1nc2c(c(N3CC[C@@H](N)C3)n1)CCCc1ccccc1-2`, which outcome is on record?
**A.** inactive

**Q.** Which outcome does the source give for `CC(=O)OC1CC(O)(C(C)C)C2C(OC(=O)c3ccc(O)cc3)C=C(C)C(=O)CC12C` (centres undefined) here?
**A.** inactive

**Q.** How did the outcome turn out when `C/C=C/C=C/c1cc2c(C=O)c(O)c(CC=C(C)C)cc2o1` was run?
**A.** inactive

**Q.** Which outcome does the source give for `O=C(Nc1ccccc1)N1CCN(c2nc(-c3ccccc3)ns2)CC1` here?
**A.** inactive

**Q.** Which outcome does the source give for `C#CCOc1ccc2c(c1)c(-c1ccc(C(C)C)cc1)nc(=O)n2C(C)C` here?
**A.** inactive

**Q.** For `C/C=C\NC(=O)C1NC(=O)C(CC(N)=O)NC(=O)C(NC(=O)C(=O)C(C)CC)Cc2ccc(O)c(c2)-c2cccc3c2NC(=O)C3(O)C1O` (centres undefined), which outcome is on record?
**A.** inactive

**Q.** `Cc1cc(C)nc(SCC(=O)Nc2ncc(Cc3cccc4ccccc34)s2)n1` was tested. Which outcome did it give?
**A.** inactive

Test system: KB-3-1
Test: as above
Conditions: Five cell lines viability, CellTiter-Glo ATP luminescence, 48-72 h; max response: hits give low values
Method in brief: as §1

**Q.** How did the max response turn out when `CC(C)(C)CC(=O)OCC(=O)[C@@]12OC(C)(C)O[C@@H]1C[C@H]1[C@@H]3CCC4=CC(=O)C=C[C@]4(C)[C@@]3(F)[C@@H](O)C[C@@]12C` was run?
**A.** 0.193%

**Q.** `COCc1c(Cl)ccc2c1CC[C@H]2c1ncc[nH]1` was tested. Which max response did it give?
**A.** -11.1%

**Q.** How did the max response turn out when `C[C@H]1C[C@@H]2[C@H]([C@@H](O)C[C@@]3(C)[C@H]2CC[C@]3(O)C(=O)COC(=O)CCC(=O)O)[C@@]2(C)C=CC(=O)C=C12` was run?
**A.** -6.8%

**Q.** How did the max response turn out when `C[C@@H]1C[C@H]2C3C[C@H](F)C4=CC(=O)C=CC4(C)[C@@]3(F)[C@@H](O)CC2(C)[C@@]1(O)C(=O)COC(=O)C(C)(C)C` (some centres undefined) was run?
**A.** 27.2%

**Q.** With `CCOc1ccc(C[C@H]2NC(=O)CCSSC[C@@H](C(=O)N3CCC[C@H]3C(=O)N[C@@H](CCCN)C(=O)NCC(N)=O)NC(=O)[C@H](CC(N)=O)NC(=O)[C@H]([C@@H](C)O)NC(=O)[C@H]([C@@H](C)CC)NC2=O)cc1` ([Mpa][dY](Et)ITNCP[Orn]G-NH2; disulfide 1-6) as the compound, how does the max response read?
**A.** -2.06%

**Q.** For `CCCCCCCCCCCCCCCC(=O)OC/C=C(C)/C=C/C=C(C)/C=C/C1=C(C)CCCC1(C)C`, which max response is on record?
**A.** -13.6%

**Q.** Which max response does the source give for `CC(=O)[C@@]1(O)CC[C@H]2[C@@H]3C=C(Cl)C4=CC(=O)CC[C@]4(C)[C@H]3CC[C@@]21C` here?
**A.** -17.5%

**Q.** For `CCOC(=O)[C@H](CCc1ccccc1)N[C@@H](C)C(=O)N1CC2(C[C@H]1C(=O)O)SCCS2`, which max response is on record?
**A.** -20.5%

**Q.** `NCCC(=O)[N-][C@@H](Cc1cnc[nH]1)C(=O)O.[Zn]` was tested. Which max response did it give?
**A.** -13.6%

**Q.** `Cc1ccccc1CNc1ncnc2c1ncn2[C@@H]1O[C@H](CO)[C@@H](O)[C@H]1O` was tested. Which max response did it give?
**A.** -19%

**Q.** Which max response does the source give for `CC(C)(S)C(=O)N[C@@H](CS)C(=O)O` here?
**A.** -0.209% and -15.2%

**Q.** Which max response does the source give for `CCCCCCCCCCCCCCCCCC(=O)OCCO` here?
**A.** -9.35%

**Q.** How did the max response turn out when `O=C(CCCN1CCC(n2c(=S)[nH]c3ccccc32)CC1)c1ccc(F)cc1` was run?
**A.** 8.28%

**Q.** Which max response does the source give for `C[C@H](/C=C/[C@H](C)C(C)(C)O)[C@H]1CC[C@H]2/C(=C/C=C3C[C@@H](O)C[C@H](O)C3)CCC[C@]12C` here?
**A.** 23%

**Q.** With `OC(CN1CCCCC1)c1cc(-c2ccccc2)on1` (centres undefined) as the compound, how does the max response read?
**A.** -12.7%

**Q.** With `C=C1C(=O)O[C@H]2CC(=C)[C@H]3CC[C@@](C)(O)[C@@H]3CC12` (some centres undefined) as the compound, how does the max response read?
**A.** -21.5%

**Q.** For `C/C=C(/CC[C@@H](C)[C@H]1CC[C@H]2C3=CC[C@H]4[C@H](C)[C@@H](O)CC[C@]4(C)[C@H]3CC[C@]12C)C(C)C`, which max response is on record?
**A.** -22.1%

**Q.** `CCOC(=O)c1csc(Nc2ccc(Cl)cc2)n1` was tested. Which max response did it give?
**A.** -19%

**Q.** Which max response does the source give for `CCC(=O)Oc1ccc2c(c1)CC[C@@H]1[C@@H]2CC[C@]2(C)[C@@H](OC(=O)CC)CC[C@@H]12` here?
**A.** -26.3%

**Q.** For `C=C1C(=O)O[C@@H]2[C@H]3C(C)=CC(=O)C3=C(C)[C@@H](OC(=O)/C(C)=C\C)[C@H](O)[C@@H]12`, which max response is on record?
**A.** 5.28%

**Q.** With `O=S(O)CNc1ccc(S(=O)(=O)c2ccc(NCS(=O)O)cc2)cc1` as the compound, how does the max response read?
**A.** -17.8%

**Q.** `CSCC[C@H](NC(=O)[C@H](Cc1ccc(OS(=O)(=O)O)cc1)NC(=O)[C@@H](N)CC(=O)O)C(=O)NCC(=O)N[C@@H](Cc1c[nH]c2ccccc12)C(=O)N[C@@H](CCSC)C(=O)N[C@@H](CC(=O)O)C(=O)N[C@@H](Cc1ccccc1)C(N)=O` was tested. Which max response did it give?
**A.** -5.26% and -10.7%

**Q.** `O=C1O[C@@H]2[C@@H](O)[C@H](O)O[C@@H]2[C@H]1O` was tested. Which max response did it give?
**A.** -9.13%

**Q.** `C=C1C(=C/C=C2\CCC[C@]3(C)[C@@H]([C@H](C)CCCC(C)(C)O)CC[C@@H]23)C[C@@H](O)C[C@@H]1O` was tested. Which max response did it give?
**A.** 4.02%

From PubChem BioAssay (NCATS)
